Test results published in ChEMBL document CHEMBL1961873, “Compounds: GSK PKIS; Assays: Nanosyn kinase panel” (2012).

Tests used:
[1] = molecular target: Dual specificity protein kinase CLK3 (Homo sapiens) (UniProt P49761); details: at 1 µM;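 note: each value is the mean inhibition of CLK3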
[2] = molecular target: Dual specificity tyrosine-phosphorylation-regulated kinase 1A (Homo sapiens) (UniProt Q13627); details: at 0.1 µM
[3] = molecular target: Dual specificity tyrosine-phosphorylation-regulated kinase 1A (Homo sapiens) (UniProt Q13627); details: at 1 µM
[4] = molecular target: Dual specificity tyrosine-phosphorylation-regulated kinase 1B (Homo sapiens) (UniProt Q9Y463); details: at 0.1 µM
Sequence of Dual specificity tyrosine-phosphorylation-regulated kinase 1B (Homo sapiens) (Q9Y463 whole entry, looked up): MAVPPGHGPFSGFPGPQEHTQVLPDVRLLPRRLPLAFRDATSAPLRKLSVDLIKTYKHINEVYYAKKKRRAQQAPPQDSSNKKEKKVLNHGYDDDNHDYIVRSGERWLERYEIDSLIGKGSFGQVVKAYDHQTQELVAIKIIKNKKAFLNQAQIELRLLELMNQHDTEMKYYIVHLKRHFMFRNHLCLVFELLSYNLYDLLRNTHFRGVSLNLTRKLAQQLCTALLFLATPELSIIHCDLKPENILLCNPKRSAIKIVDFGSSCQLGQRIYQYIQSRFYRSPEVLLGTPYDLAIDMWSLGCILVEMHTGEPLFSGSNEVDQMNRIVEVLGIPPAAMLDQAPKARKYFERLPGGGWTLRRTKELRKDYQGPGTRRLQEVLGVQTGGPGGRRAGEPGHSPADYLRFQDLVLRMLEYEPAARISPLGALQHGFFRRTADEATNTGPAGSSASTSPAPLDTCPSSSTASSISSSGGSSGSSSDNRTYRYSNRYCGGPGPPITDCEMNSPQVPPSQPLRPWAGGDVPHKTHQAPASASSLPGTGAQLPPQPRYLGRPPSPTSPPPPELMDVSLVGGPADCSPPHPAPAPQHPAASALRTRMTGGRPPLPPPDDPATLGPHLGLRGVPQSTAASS

[5] = molecular target: Dual specificity tyrosine-phosphorylation-regulated kinase 1B (Homo sapiens) (UniProt Q9Y463); details: at 1 µM
[6] = molecular target: T1, Dual specificity tyrosine-phosphorylation-regulated kinase 2 (Homo sapiens) (UniProt Q92630); details: at 0.1 µM
T1 sequence (whole entry): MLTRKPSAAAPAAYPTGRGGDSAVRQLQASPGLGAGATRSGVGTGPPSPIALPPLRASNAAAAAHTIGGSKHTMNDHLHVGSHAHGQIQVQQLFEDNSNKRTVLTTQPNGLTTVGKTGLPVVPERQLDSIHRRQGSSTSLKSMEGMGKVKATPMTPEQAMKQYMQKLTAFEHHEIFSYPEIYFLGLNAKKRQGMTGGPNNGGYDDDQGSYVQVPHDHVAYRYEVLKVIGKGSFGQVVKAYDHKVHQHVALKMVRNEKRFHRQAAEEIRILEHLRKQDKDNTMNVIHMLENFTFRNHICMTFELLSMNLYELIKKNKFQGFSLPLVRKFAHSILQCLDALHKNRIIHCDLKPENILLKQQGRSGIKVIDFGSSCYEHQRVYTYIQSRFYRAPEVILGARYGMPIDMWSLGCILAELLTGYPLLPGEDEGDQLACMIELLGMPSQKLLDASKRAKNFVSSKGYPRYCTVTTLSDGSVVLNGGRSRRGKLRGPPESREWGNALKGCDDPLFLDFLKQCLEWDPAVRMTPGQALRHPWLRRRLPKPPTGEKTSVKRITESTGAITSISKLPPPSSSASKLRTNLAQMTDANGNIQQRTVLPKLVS

[7] = molecular target: T1, Dual specificity tyrosine-phosphorylation-regulated kinase 2 (Homo sapiens); details: at 1 µM
[8] = molecular target: Glycogen synthase kinase-3 alpha (Homo sapiens) (UniProt P49840); details: at 0.1 µM
Sequence of Glycogen synthase kinase-3 alpha (Homo sapiens) (P49840 2-483 limits assumed): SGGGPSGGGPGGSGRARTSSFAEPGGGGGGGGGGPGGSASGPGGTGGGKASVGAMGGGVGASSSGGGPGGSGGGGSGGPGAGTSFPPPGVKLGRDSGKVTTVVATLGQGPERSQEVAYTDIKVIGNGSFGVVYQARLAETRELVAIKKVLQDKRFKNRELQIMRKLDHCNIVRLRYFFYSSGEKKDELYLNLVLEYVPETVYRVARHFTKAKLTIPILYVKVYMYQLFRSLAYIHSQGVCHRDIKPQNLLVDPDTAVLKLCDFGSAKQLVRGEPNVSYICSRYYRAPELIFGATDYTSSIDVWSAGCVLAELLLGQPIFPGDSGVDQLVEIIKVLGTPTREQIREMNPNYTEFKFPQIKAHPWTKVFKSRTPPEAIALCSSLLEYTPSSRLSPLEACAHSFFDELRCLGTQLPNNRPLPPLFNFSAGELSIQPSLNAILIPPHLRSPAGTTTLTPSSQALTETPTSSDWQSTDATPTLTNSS

[9] = molecular target: Glycogen synthase kinase-3 alpha (Homo sapiens) (UniProt P49840); details: at 1 µM
[10] = molecular target: Glycogen synthase kinase-3 beta (Homo sapiens) (UniProt P49841); details: at 0.1 µM
Sequence of Glycogen synthase kinase-3 beta (Homo sapiens) (P49841 whole entry, looked up): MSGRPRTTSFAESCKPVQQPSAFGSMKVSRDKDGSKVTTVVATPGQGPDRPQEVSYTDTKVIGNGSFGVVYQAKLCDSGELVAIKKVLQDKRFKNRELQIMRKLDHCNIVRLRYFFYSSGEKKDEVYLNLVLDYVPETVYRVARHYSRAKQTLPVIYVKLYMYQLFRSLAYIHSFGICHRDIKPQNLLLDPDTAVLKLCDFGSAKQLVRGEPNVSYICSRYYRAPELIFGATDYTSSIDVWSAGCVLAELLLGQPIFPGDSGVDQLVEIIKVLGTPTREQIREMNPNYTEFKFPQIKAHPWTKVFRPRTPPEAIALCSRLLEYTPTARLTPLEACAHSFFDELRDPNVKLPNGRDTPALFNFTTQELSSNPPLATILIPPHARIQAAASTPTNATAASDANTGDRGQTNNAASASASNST

[11] = molecular target: Glycogen synthase kinase-3 beta (Homo sapiens) (UniProt P49841); details: at 1 µM
[12] = molecular target: Homeodomain-interacting protein kinase 1 (Homo sapiens) (UniProt Q86Z02); details: at 0.1 µM
Sequence of Homeodomain-interacting protein kinase 1 (Homo sapiens) (Q86Z02 whole entry, looked up): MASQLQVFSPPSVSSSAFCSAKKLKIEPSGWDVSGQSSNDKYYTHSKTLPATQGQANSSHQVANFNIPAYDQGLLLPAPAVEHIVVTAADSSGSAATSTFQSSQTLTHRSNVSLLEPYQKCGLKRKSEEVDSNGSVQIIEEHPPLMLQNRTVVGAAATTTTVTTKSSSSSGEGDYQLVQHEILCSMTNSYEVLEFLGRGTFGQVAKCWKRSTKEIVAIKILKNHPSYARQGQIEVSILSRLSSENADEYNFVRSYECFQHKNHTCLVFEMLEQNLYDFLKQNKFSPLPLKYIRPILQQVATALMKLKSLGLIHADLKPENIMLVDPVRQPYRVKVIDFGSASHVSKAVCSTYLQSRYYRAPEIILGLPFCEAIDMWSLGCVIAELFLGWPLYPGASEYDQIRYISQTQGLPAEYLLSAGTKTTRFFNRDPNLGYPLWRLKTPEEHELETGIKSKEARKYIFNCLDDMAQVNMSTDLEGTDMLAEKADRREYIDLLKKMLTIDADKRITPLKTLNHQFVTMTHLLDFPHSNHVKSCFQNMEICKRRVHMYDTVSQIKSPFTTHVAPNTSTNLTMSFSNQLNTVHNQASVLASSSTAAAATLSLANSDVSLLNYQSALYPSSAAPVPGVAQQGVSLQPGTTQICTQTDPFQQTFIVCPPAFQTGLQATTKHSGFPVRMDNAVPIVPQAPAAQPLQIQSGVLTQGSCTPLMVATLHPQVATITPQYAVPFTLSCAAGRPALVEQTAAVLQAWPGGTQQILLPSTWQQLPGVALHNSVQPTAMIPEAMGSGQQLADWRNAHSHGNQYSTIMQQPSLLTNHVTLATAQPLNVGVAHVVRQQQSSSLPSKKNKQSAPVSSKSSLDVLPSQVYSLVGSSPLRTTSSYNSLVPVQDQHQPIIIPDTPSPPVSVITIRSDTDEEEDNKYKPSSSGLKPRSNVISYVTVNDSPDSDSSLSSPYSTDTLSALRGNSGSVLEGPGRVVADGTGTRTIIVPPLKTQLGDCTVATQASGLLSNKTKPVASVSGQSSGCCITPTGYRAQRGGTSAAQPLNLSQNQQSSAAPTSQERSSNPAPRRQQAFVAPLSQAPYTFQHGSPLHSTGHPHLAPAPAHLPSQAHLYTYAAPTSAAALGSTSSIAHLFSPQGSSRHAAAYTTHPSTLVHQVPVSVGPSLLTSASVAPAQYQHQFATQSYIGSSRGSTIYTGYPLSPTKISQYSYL

[13] = molecular target: Homeodomain-interacting protein kinase 1 (Homo sapiens) (UniProt Q86Z02); details: at 1 µM
[14] = molecular target: T2, Homeodomain-interacting protein kinase 4 (Homo sapiens) (UniProt Q8NE63); details: at 0.1 µM
T2 sequence (whole entry): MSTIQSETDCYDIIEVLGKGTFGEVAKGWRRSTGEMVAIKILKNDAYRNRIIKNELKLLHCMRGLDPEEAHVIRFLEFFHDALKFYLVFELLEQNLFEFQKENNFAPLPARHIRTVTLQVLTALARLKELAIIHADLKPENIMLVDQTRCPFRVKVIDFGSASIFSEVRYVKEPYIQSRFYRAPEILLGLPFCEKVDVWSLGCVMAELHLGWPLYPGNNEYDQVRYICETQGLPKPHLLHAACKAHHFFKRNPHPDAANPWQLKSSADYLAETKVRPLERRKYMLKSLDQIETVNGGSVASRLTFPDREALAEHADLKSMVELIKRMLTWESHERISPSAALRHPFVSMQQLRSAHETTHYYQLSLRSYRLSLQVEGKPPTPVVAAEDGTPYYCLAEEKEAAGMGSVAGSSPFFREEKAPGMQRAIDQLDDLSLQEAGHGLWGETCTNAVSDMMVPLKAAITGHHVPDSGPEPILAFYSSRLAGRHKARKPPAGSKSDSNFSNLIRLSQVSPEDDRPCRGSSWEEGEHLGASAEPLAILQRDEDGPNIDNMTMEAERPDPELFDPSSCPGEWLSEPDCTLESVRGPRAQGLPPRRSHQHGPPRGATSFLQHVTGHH

[15] = molecular target: T2, Homeodomain-interacting protein kinase 4 (Homo sapiens); details: at 1 µM
[16] = molecular target: Mitogen-activated protein kinase 9 (Homo sapiens) (UniProt P45984); details: at 0.1 µM
Sequence of Mitogen-activated protein kinase 9 (Homo sapiens) (P45984 whole entry, looked up): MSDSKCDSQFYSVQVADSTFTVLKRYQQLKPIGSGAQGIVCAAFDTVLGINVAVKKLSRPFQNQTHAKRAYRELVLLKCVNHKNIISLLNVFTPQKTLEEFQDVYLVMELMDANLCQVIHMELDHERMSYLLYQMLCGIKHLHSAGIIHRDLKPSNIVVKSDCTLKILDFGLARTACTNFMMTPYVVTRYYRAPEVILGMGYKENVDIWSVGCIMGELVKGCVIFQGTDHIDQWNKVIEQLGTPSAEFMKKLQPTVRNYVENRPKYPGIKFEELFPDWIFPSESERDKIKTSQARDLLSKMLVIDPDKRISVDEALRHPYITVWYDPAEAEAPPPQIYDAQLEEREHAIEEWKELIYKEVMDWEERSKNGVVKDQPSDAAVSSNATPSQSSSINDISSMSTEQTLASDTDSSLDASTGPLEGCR

[17] = molecular target: Mitogen-activated protein kinase 9 (Homo sapiens) (UniProt P45984); details: at 1 µM
[18] = molecular target: Mitogen-activated protein kinase 1 (Homo sapiens) (UniProt P28482); details: at 0.1 µM
Sequence of Mitogen-activated protein kinase 1 (Homo sapiens) (P28482 whole entry): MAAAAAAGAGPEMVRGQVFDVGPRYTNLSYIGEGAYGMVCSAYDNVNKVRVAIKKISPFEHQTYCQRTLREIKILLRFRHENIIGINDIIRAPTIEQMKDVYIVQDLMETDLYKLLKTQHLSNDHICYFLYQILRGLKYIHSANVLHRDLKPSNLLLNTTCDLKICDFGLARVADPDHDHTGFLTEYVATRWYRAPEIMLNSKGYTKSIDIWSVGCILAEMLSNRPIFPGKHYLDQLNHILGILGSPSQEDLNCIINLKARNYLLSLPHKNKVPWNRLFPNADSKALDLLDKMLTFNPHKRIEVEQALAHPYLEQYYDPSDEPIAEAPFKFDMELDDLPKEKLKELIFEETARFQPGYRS

[19] = molecular target: Mitogen-activated protein kinase 1 (Homo sapiens) (UniProt P28482); details: at 1 µM
[20] = molecular target: Mitogen-activated protein kinase 3 (Homo sapiens) (UniProt P27361); details: at 0.1 µM;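 note: each value is a mean inhibition figure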
Sequence of Mitogen-activated protein kinase 3 (Homo sapiens) (P27361 whole entry): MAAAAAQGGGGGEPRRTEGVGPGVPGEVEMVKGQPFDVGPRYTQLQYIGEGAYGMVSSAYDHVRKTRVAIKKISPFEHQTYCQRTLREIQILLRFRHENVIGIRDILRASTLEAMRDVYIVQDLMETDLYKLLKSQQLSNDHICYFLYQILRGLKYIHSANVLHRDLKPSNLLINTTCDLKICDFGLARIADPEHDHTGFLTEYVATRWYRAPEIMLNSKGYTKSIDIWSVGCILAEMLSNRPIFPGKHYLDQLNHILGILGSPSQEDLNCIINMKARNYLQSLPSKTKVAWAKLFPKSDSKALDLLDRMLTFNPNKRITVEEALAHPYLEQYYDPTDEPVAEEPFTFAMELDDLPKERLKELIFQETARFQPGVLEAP

Sequence of Dual specificity protein kinase CLK3 (Homo sapiens) (P49761 whole entry, looked up): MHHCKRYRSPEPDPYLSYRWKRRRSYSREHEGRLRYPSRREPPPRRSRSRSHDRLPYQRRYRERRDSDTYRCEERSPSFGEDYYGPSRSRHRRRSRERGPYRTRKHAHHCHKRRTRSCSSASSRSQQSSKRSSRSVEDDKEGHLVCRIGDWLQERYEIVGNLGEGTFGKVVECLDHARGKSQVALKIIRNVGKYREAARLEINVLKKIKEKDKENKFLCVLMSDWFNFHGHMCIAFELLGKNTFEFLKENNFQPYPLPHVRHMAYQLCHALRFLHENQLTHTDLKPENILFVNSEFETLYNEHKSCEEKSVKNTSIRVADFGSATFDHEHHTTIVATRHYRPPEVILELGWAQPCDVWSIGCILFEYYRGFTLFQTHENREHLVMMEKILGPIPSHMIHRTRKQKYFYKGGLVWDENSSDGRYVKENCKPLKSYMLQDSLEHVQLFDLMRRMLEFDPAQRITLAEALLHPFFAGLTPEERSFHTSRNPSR

Row | SMILES | inhibition [1] [%] | inhibition [2] [%] | inhibition [3] [%] | inhibition [4] [%] | inhibition [5] [%] | inhibition [6] [%] | inhibition [7] [%] | inhibition [8] [%] | inhibition [9] [%] | inhibition [10] [%] | inhibition [11] [%] | inhibition [12] [%] | inhibition [13] [%] | inhibition [14] [%] | inhibition [15] [%] | inhibition [16] [%] | inhibition [17] [%] | inhibition [18] [%] | inhibition [19] [%] | inhibition [20] [%]
1 | CCn1c(-c2nonc2N)nc2cnc(Oc3cccc(NC(=O)c4ccc(N(C)C)cc4)c3)cc21 | 0.75 | 0.93 | 5.38 | -0.45 | 4.48 | 1 | 2.79 | 8.94 | 46.6 | 6.2 | 41 | -2.28 | 1.69 | -1.11 | 3.8 | 2.94 | 3.41 | 1.18 | 3.77 | 1.53
2 | Nc1nc(-c2ccc(F)cc2)c(-c2ccc3ncccc3n2)s1 | 6.28 | 8.98 | 37.4 | 3.54 | 19.8 | 3.22 | 5.03 | 12.1 | 20.8 | 11 | 19.6 | 4.79 | 13.9 | 4.95 | 11 | 6.33 | 25.3 | 4.29 | 5.05 | 3.56
3 | Cc1ccc(O)cc1Nc1ccnc2cc(-c3ccccn3)ccc12 | 2.88 | 2.56 | 4.96 | 0.53 | 1.85 | 3.35 | 5.79 | 2.73 | 6.51 | 1.23 | 5.65 | 1.24 | 5.57 | 1.19 | 0.77 | 2.32 | 11.5 | -0.57 | 4.7 | 1.59
4 | [O-][S+]1CCN(Cc2ccc(-c3ccc4ncnc(Nc5ccc(OCc6cccc(F)c6)c(Cl)c5)c4c3)o2)CC1 | 1.25 | 4.05 | 3.96 | 0.06 | 1.57 | 4.92 | 4.13 | 3.26 | 5.28 | 3.06 | 4.76 | -2.75 | 1.62 | 0.28 | 0.6 | 3.35 | 1.33 | 7.21 | 6.45 | 5.68
5 | COc1ccc(-c2cc(-c3c[nH]nc3-c3ccccn3)ccn2)cc1 | 1.7 | 2.83 | 6.71 | -0.15 | 2.54 | 4.14 | 3.1 | 3.67 | 5.27 | 3.56 | 6.22 | 4.42 | 4.88 | 2.68 | -2.34 | 4.47 | 9.74 | 4.07 | 5.26 | 3.56
6 | Clc1ccc(-c2nn3ncccc3c2-c2ccnc(Nc3ccccc3)n2)cc1 | 2.2 | 2.68 | 5.74 | 1.65 | 3.34 | 1.34 | 0.66 | 1.79 | 12.2 | 2.61 | 26.2 | 1.35 | 3.25 | 0.5 | 2.83 | 16.6 | 73.4 | -0.11 | 1.18 | -0.01
7 | CCn1cc(-c2ccnc3[nH]ccc23)c(-c2cccc(NC(=O)Nc3ccc(OCc4ccccc4)cc3)c2)n1 | -1.48 | -3.22 | -2.65 | -1.6 | -0.5 | -0.82 | -4.73 | 2.29 | 3.64 | 1.77 | 3.94 | -3.5 | -1.09 | -1.8 | -0.81 | 0.84 | 1.92 | 1.51 | 0.25 | 1.98
